The supplement of paper PMC10849652
About 7,900 targets were measured; listed, in parts, are those with a hit and a random draw of the rest. About 0.6% of all pairs of compound and target were hits.

compound: C#Cc1cccc(Nc2ncnc3cc(OCCOC)c(OCCOC)cc23)c1 [erlotinib]; assay: log2 fold change, soluble protein after heating vs DMSO (PISA); higher = thermal stabilisation; K562 cells, 10 uM, 30 min; active = over 0.2 and 3.5 SD of the protein, either way, in both replicates (recomputed)
Method in brief: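 Aliquots of K562 cells (2×10^6 cells/mL) treated with 10 μM compound for 30 min were heated for 3 min over 48°C-58°C. After pooling and extraction in PBS with 0.5% NP-40 at 4°C, soluble protein from a 21,000xg, 90 min spin was quantified by TMTpro 16plex LC-MS/MS with channel sums equalised. Thermal stability is expressed against control samples, from duplicates, as a log2 fold change.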

Chain of UniProt O95155 (O95155 whole entry, looked up): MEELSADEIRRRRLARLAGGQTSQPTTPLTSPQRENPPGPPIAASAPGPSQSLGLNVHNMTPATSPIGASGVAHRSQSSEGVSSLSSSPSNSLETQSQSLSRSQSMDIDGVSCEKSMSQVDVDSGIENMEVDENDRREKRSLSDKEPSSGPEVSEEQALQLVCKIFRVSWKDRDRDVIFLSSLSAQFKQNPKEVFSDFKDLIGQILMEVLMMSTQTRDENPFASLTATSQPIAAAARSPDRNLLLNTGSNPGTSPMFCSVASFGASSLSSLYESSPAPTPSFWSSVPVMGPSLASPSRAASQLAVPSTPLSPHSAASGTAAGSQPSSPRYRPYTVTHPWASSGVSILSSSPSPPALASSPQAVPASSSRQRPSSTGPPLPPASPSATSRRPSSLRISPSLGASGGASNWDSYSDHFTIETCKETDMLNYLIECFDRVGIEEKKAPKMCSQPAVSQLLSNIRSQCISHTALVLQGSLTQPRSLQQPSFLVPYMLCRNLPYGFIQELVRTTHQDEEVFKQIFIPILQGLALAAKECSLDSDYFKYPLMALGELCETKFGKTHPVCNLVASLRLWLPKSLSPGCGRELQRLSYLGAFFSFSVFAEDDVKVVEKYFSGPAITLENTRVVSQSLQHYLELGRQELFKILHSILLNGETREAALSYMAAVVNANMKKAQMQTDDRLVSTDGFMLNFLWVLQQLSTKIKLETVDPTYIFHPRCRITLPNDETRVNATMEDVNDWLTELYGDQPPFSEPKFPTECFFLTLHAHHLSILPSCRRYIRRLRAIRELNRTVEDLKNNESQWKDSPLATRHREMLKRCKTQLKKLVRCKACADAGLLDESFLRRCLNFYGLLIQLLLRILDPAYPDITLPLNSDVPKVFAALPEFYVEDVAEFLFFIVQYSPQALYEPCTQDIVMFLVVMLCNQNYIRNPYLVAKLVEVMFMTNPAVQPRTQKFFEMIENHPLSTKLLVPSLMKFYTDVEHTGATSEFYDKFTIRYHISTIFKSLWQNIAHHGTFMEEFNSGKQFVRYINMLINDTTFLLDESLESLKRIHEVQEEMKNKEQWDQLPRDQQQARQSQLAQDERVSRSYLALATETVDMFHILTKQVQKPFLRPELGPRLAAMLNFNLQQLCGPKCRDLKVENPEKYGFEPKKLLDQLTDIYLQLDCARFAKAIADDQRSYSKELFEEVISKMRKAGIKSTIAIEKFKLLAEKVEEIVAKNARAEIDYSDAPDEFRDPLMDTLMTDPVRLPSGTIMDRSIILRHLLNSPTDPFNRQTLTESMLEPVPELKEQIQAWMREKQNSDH
Chain of UniProt P43897 (P43897 whole entry, looked up): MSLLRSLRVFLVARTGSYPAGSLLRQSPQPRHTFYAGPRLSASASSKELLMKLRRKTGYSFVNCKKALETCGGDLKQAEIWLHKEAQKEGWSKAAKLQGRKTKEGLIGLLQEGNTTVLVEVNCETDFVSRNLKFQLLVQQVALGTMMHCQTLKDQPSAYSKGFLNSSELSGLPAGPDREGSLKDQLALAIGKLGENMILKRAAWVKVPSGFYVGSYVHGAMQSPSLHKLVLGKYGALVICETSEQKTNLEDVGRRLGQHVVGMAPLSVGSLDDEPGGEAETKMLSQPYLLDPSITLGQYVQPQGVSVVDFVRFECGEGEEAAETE
Chain of UniProt Q99757 (Q99757 whole entry, looked up): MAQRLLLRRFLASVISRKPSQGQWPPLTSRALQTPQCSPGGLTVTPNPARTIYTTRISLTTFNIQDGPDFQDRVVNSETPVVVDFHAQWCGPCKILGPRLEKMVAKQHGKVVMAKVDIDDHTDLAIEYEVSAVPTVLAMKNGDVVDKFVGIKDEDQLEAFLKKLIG
Chain of UniProt O60701 (O60701 whole entry, looked up): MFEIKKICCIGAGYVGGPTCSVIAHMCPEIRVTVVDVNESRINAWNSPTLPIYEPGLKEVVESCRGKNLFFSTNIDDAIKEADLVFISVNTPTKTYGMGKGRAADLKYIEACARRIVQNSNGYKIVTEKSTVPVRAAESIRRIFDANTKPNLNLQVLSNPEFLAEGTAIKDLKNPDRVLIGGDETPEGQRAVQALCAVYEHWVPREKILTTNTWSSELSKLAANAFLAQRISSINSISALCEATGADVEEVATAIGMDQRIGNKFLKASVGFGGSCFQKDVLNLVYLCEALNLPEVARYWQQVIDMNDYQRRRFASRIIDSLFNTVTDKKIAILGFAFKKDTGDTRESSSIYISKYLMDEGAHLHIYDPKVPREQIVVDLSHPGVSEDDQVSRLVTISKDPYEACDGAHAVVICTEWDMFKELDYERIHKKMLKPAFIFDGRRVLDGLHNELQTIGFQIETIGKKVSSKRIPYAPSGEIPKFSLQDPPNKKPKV
Chain of UniProt Q6VEQ5 (Q6VEQ5 whole entry, looked up): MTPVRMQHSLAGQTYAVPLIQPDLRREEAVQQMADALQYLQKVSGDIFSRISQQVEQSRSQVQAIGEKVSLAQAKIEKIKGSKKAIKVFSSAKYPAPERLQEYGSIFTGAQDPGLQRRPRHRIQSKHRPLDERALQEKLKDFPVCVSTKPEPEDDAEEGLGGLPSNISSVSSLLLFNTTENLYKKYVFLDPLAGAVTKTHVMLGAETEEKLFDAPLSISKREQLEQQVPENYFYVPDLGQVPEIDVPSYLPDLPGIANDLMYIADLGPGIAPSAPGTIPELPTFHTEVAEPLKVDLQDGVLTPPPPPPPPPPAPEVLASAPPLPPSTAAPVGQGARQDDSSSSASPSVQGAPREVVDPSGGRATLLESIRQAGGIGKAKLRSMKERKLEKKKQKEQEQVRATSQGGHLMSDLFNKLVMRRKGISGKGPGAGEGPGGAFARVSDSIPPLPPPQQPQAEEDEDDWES
Chain of UniProt Q96QU8 (Q96QU8 whole entry, looked up): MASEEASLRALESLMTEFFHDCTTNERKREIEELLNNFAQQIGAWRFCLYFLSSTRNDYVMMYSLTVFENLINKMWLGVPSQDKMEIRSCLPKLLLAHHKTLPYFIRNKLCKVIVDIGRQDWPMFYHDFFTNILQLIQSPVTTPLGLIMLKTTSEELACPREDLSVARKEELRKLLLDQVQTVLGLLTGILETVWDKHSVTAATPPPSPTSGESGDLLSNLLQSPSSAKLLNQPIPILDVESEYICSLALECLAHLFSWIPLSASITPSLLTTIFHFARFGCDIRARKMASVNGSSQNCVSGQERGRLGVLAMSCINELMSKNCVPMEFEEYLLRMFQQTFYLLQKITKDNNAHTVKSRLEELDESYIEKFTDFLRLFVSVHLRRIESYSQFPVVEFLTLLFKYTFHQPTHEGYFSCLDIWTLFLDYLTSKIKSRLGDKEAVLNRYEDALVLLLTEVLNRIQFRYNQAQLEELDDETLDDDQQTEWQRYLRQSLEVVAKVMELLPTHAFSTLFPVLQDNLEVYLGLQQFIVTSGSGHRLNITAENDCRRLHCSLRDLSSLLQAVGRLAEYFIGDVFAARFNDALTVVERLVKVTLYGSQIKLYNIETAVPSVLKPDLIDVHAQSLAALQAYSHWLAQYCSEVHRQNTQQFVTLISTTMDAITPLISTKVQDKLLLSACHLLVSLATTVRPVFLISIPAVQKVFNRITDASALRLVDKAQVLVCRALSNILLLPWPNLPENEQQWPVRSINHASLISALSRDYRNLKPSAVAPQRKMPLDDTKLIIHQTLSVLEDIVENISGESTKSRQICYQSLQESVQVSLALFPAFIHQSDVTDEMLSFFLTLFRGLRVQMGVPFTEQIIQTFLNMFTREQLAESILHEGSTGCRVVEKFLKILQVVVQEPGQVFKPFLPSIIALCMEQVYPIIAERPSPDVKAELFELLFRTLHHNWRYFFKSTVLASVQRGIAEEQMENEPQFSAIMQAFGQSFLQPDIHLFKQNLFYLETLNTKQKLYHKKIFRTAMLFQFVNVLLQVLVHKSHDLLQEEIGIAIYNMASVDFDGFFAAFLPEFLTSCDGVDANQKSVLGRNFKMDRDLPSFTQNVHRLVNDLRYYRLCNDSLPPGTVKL
Chain of UniProt O00220 (O00220 whole entry, looked up): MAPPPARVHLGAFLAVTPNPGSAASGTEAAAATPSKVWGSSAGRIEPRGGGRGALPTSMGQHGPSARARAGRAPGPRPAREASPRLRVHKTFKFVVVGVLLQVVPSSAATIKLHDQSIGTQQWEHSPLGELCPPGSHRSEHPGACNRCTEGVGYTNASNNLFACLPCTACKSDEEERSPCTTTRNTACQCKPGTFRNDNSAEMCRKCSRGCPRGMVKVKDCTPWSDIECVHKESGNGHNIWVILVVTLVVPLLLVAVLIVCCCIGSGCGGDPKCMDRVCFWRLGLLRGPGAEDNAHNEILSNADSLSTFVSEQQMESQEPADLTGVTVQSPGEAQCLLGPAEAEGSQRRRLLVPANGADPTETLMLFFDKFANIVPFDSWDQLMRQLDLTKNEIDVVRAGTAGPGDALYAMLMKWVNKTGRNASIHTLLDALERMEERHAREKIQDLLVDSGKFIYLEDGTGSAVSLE
Chain of UniProt Q9BXJ8 (Q9BXJ8 whole entry, looked up): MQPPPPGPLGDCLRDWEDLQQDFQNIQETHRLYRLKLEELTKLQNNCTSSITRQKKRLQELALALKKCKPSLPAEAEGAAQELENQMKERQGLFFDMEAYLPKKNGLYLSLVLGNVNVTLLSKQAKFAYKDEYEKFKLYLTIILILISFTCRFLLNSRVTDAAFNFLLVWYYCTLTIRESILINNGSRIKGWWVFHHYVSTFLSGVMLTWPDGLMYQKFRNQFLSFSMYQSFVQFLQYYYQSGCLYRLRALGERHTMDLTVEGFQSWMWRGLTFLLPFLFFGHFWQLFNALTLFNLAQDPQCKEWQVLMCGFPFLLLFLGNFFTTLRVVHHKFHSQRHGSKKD
Chain of UniProt Q6PID6 (Q6PID6 whole entry, looked up): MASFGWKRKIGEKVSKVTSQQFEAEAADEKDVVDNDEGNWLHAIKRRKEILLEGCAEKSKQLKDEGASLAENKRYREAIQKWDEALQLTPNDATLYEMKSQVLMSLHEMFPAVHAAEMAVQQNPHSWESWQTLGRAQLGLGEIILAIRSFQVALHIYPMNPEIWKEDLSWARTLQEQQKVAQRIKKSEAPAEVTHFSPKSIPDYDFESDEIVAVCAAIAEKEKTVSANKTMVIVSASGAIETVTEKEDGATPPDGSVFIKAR

log2 fold change, inactive:
TRAPPC8 (UniProt Q9Y2L5) 0.024
TOMM5 isoform 2 (UniProt Q8N4H5) -0.115
TTC33 (UniProt Q6PID6) 0.065
TSFM (UniProt P43897) 0.037
XPO6 (UniProt Q96QU8) 0.07
VPS35L (UniProt Q7Z3J2) 0.011
UBE4B isoform 4 (UniProt O95155) -0.01
TOP2A isoform 4 (UniProt P11388) 0.008
TMEM128 (UniProt Q5BJH2) -0.048
WASH2P (UniProt Q6VEQ5) 0.005
UTP3 (UniProt Q9NQZ2) -0.098
UGDH (UniProt O60701) 0.004
WDR43 (UniProt Q15061) 0.001
TNFRSF10A (UniProt O00220) -0.01
XPOT (UniProt O43592) -0.035
VPS33A (UniProt Q96AX1) 0.025
VPS13B (UniProt Q7Z7G8) 0.032
TMEM63B (UniProt Q5T3F8) -0.037
U2AF2 (UniProt P26368) 0.012
TMEM120A (UniProt Q9BXJ8) -0.036
TXN2 (UniProt Q99757) -0.035
TOM1 isoform 2 (UniProt O60784) 0.012
VPS33B (UniProt Q9H267) 0.108
